# Targets with a hit are over-represented here; the source holds about 7,900 in all. About 0.6% of all pairs of compound and target were hits. A number with no mark means an inactive call.
# Tests used:
# Test in all cases: log2 fold change, soluble protein after heating vs DMSO (PISA); higher = thermal stabilisation; K562 cells, 10 uM, 30 min; active = over 0.2 and 3.5 SD of the protein, either way, in both replicates (recomputed)
# erlotinib = compound: C#Cc1cccc(Nc2ncnc3cc(OCCOC)c(OCCOC)cc23)c1 [erlotinib]
# How it was run: (§1)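 Aliquots of K562 cells (2×10^6 cells/mL) treated with 10 μM compound for 30 min were heated for 3 min over 48°C-58°C. After pooling and extraction in PBS with 0.5% NP-40 at 4°C, soluble protein from a 21,000xg, 90 min spin was quantified by TMTpro 16plex LC-MS/MS with channel sums equalised. Thermal stability is expressed against control samples, from duplicates, as a log2 fold change.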
# [1] = compound: C/C(=N\NC(=O)C1=CC(=CC=C1)S(=O)(=O)N2CCOCC2)/C3=C(C=CC(=C3)Cl)O
# How it was run: as §1
# [2] = compound: C1=CC(=C(C=C1Cl)C2=NC3=NC=CN=C3C(=N2)NC4=CC=NC=C4)F
# How it was run: as §1
# [3] = compound: C1=CC(=CC=C1C2=NC3=C(N2)C=C(C=C3)C(=O)N)OC4=CC=C(C=C4)Cl
# How it was run: as §1
# [4] = compound: C1=CC2=C(C=CC(=C2)/C=C\3/C(=O)NC(=NCC4=CC=CS4)S3)N=C1
# How it was run: as §1
# [5] = compound: C1=CC2=NC=CN=C2C=C1/C=C/3\C(=O)NC(=O)S3
# How it was run: as §1
# [6] = compound: C1=CC=C(C=C1)C2=NC(=C(N2)C3=CC=NC=C3)C4=CC(=C(C=C4)Cl)O
# How it was run: as §1
# [7] = compound: C1=CC=C2C(=C1)C3=NNC4=CC=CC(=C43)C2=O
# How it was run: as §1
# [8] = compound: C1CCN(C1)C(=O)NC2=CC=CC(=C2)NC3=NC=C(C(=N3)NCCC4=CN=CN4)Br
# How it was run: as §1
# [9] = compound: C1CN(CCC1(CC2=CC=C(C=C2)Cl)N)C3=NC=NC4=C3C=CN4
# How it was run: as §1
# IRAK-1-4 Inhibitor I = compound: C1COCCN1CCN2C3=CC=CC=C3N=C2NC(=O)C4=CC(=CC=C4)[N+](=O)[O-] [IRAK-1-4 Inhibitor I]
# How it was run: as §1
# ibrutinib = compound: C=CC(=O)N1CCC[C@@H](n2nc(-c3ccc(Oc4ccccc4)cc3)c3c(N)ncnc32)C1 [ibrutinib]
# How it was run: as §1
# [10] = compound: CC(=O)c1cnc2ccc(-c3cc(Cl)c(O)c(Cl)c3)nc2c1N[C@H]1CC[C@H](CN(C)C)CC1
# How it was run: as §1
# ralimetinib = compound: CC(C)(C)Cn1c(N)nc2ccc(-c3[nH]c(C(C)(C)C)nc3-c3ccc(F)cc3)nc21 [ralimetinib]
# How it was run: as §1
# [11] = compound: CC(C)(O)CC(=O)NCCn1ccc2ncnc(Nc3ccc(Oc4cccc(C(F)(F)F)c4)c(Cl)c3)c21
# How it was run: as §1
# [12] = compound: CC(C)C1=C2N=C(C=C(N2N=C1)NCC3=CC=CC=C3)NCCCCCCN
# How it was run: as §1
# [13] = compound: CC(C)C[C@@H](C=O)NC(=O)[C@H](CC(C)C)NC(=O)[C@H](CC(C)C)NC(=O)OCc1ccccc1
# How it was run: as §1
# pinometostat = compound: CC(C)N(C[C@H]1O[C@@H](n2cnc3c(N)ncnc32)[C@H](O)[C@@H]1O)[C@H]1C[C@@H](CCc2nc3cc(C(C)(C)C)ccc3[nH]2)C1 [pinometostat]
# How it was run: as §1
# [14] = compound: CC1=C(C(CC(=O)N1)C2=CC=C(C=C2)C(F)(F)F)C(=O)NC3=C(C=C4C(=C3)C=NN4)F
# How it was run: as §1
# [15] = compound: CC1=C(C2=C(C=C1)C(=O)C3=CC=CC=C3N2CCCN)C
# How it was run: as §1
# Sequence of UniProt P78382 (P78382 whole entry, looked up): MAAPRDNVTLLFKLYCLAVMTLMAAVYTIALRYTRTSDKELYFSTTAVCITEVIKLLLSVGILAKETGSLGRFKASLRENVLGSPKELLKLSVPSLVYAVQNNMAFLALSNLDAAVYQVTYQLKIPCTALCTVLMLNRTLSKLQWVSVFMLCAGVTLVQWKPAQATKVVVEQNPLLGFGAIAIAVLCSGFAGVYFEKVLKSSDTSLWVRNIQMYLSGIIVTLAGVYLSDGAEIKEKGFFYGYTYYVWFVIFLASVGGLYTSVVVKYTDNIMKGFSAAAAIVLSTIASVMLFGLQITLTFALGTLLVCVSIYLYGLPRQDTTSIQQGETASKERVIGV
# Sequence of UniProt Q9H5Q4 (Q9H5Q4 whole entry, looked up): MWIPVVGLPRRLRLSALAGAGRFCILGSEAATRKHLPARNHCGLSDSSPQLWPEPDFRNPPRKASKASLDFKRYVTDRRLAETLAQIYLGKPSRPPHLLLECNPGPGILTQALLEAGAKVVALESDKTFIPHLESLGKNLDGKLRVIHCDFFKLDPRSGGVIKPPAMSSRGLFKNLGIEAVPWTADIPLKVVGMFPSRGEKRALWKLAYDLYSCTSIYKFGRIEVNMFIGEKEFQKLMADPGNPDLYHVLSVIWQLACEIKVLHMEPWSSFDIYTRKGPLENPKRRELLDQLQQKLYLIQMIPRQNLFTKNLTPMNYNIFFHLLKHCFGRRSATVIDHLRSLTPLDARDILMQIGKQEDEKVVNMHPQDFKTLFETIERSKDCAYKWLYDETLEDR
# Sequence of UniProt Q8WVK2 (Q8WVK2 whole entry, looked up): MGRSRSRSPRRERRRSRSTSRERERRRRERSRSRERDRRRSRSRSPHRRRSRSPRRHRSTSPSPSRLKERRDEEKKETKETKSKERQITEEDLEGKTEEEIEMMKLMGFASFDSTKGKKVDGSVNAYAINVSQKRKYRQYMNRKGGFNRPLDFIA
# Sequence of UniProt Q9UDY2 (Q9UDY2 whole entry, looked up): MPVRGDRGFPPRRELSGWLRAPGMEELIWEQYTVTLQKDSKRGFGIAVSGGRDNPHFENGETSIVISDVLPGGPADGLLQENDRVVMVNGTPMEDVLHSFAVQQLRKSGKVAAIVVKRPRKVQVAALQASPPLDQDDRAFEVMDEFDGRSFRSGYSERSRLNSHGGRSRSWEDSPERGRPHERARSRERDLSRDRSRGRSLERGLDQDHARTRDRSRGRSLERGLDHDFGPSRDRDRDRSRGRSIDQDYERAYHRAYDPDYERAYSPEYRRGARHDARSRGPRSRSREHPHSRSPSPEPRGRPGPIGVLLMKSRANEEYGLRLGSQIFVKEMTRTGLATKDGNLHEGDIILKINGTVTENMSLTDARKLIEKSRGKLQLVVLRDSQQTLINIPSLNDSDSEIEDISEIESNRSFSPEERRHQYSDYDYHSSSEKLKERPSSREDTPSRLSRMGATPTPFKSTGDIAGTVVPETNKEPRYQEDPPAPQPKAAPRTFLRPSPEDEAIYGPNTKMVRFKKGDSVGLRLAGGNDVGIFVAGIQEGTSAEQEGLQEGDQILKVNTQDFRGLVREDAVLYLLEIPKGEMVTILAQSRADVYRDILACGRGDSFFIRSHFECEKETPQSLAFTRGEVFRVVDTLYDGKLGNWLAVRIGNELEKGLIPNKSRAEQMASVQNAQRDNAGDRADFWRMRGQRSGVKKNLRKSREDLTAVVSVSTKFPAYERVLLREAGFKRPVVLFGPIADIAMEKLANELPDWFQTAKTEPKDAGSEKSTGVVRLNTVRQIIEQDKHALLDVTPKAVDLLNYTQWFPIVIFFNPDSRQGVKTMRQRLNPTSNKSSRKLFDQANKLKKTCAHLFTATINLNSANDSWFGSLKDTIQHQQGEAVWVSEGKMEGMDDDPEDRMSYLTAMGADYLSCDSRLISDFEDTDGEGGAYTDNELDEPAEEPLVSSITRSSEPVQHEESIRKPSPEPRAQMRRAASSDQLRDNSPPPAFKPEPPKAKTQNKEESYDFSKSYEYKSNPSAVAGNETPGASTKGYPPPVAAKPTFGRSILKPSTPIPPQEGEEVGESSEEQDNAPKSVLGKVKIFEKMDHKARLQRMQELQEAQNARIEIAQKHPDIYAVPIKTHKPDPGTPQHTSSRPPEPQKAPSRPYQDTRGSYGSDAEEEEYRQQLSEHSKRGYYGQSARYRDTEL
# Sequence of UniProt Q9BUA3 (Q9BUA3 whole entry, looked up): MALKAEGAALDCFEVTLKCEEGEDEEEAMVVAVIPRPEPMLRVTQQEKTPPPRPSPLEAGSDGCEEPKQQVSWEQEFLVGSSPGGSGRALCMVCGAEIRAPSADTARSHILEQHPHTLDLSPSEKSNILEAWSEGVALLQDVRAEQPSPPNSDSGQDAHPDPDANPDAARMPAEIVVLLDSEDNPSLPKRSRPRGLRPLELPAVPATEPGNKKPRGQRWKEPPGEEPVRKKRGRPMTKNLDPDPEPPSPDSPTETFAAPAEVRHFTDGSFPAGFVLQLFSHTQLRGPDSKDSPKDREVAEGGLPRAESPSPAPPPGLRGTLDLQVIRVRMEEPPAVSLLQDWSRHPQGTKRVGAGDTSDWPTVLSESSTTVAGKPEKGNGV
# Sequence of UniProt P51687 (P51687 whole entry, looked up): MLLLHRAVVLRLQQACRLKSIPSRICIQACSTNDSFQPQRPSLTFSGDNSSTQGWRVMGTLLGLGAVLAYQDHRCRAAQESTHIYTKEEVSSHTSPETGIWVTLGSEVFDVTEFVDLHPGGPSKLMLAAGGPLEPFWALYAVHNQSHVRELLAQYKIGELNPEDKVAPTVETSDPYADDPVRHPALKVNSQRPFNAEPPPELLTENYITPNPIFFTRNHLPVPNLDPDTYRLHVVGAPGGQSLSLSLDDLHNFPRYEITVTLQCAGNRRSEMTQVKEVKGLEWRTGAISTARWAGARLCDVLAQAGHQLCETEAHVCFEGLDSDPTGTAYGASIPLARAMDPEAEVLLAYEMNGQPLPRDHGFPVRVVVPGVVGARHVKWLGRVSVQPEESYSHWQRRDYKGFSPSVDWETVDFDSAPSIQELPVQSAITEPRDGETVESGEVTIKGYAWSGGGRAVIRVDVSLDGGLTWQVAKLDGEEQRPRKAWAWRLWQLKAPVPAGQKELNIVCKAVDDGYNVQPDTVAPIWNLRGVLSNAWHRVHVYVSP
# Sequence of UniProt Q13395 (Q13395 whole entry, looked up): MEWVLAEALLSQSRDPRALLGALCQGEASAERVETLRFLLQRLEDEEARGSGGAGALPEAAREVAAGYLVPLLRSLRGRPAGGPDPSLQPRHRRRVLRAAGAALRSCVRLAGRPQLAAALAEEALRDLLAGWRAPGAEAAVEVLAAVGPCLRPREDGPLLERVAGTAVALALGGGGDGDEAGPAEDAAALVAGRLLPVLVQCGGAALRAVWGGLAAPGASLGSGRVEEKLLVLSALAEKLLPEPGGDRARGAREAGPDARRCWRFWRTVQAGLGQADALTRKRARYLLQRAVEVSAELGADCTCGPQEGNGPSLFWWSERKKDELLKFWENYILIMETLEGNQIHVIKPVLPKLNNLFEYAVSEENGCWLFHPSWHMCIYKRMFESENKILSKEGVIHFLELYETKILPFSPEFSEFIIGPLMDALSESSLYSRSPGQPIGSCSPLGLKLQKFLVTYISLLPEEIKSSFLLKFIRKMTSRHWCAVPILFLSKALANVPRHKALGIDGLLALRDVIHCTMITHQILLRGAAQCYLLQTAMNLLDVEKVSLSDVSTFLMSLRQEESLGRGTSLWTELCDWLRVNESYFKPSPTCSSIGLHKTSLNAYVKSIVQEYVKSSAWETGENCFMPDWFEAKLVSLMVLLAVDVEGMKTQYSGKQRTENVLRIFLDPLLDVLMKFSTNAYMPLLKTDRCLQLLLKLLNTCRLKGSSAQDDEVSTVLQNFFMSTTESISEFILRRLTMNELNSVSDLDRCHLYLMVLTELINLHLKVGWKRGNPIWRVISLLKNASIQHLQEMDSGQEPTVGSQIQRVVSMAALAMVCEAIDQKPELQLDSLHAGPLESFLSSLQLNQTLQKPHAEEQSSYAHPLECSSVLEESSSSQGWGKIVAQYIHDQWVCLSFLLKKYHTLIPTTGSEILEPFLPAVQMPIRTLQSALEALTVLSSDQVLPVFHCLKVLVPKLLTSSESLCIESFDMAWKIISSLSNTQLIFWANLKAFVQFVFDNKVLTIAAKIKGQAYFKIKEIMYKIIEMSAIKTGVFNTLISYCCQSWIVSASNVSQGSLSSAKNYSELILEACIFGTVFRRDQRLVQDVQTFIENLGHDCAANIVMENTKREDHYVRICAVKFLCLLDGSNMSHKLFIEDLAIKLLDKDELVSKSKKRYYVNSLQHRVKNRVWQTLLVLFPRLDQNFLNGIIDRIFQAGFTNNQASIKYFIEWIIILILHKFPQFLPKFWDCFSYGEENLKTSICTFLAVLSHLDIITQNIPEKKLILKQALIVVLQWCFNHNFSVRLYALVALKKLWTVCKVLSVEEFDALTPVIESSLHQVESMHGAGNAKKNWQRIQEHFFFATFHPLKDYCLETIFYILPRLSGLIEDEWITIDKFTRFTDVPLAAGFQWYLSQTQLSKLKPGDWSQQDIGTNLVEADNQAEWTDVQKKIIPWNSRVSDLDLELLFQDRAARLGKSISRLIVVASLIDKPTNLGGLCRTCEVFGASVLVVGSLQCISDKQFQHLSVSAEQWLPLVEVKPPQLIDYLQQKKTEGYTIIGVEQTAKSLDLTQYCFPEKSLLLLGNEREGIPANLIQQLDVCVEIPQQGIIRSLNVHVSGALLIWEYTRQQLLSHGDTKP
# Sequence of UniProt P04183 (P04183 whole entry, looked up): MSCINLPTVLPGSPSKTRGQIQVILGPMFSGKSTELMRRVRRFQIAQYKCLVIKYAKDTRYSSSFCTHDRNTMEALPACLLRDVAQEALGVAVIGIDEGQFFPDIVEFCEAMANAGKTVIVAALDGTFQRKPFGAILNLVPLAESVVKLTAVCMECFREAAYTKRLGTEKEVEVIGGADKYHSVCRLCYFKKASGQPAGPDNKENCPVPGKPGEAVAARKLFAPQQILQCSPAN
Target,log2 fold change (erlotinib),log2 fold change [1],log2 fold change [2],log2 fold change [3],log2 fold change [4],log2 fold change [5],log2 fold change [6],log2 fold change [7],log2 fold change [8],log2 fold change [9],log2 fold change (IRAK-1-4 Inhibitor I),log2 fold change (ibrutinib),log2 fold change [10],log2 fold change (ralimetinib),log2 fold change [11],log2 fold change [12],log2 fold change [13],log2 fold change (pinometostat),log2 fold change [14],log2 fold change [15]
SRFBP1 (UniProt Q8NEF9),-0.256,-0.082,-0.114,0.039,-0.03,0.104,-0.08,0.082,0.069,-0.065,-0.081,-0.037,-0.099,-0.022,0.091,0.137,0.25,0.018,0.21,0.023
SUOX (UniProt P51687),0.044,0.047,0.046,-0.01,0.027,0.036,-0.112,-0.004,0.013,0.087,0.123,-0.007,0.003,0.012,-0.022,0.042,0.013,0.016,0.039,0.02
SLC35A1 (UniProt P78382),0.014,-0.126,0.05,-0.008,0.082,-0.017,-0.043,-0.061,-0.052,0.077,-0.057,0.119,-0.027,-0.049,-0.056,0.066,0.007,-0.055,0.059,0.138
SUCLA2 (UniProt Q9P2R7),0.024,0.016,0.072,-0.031,0.049,-0.018,0.037,-0.019,0.004,-0.01,0.02,-0.045,0.014,-0.021,-0.151,-0.107,-0.033,-0.034,-0.021,0.022
SPINDOC (UniProt Q9BUA3),-0.013,-0.017,-0.01,-0.044,0.036,0.074,-0.063,-0.066,-0.129,0.09,0.029,0.089,0.017,0.084,-0.01,0.103,0,0.075,0.093,-0.24
TK1 (UniProt P04183),-0.029,0.004,0.044,0.017,-0.02,-0.012,-0.03,-0.011,-0.028,0.046,0.037,0.025,0.003,-0.048,-0.016,0.059,-0.001,-0.013,0.06,-0.01
TELO2 (UniProt Q9Y4R8),0.043,0.102,-0.185,-0.031,-0.039,0.019,-0.037,0.053,0.046,-0.076,-0.126,-0.044,0.008,0.103,0,-0.375,0.049,0.204,-0.015,0.125
TARBP1 (UniProt Q13395),0.015,0.062,0.023,0.027,-0.091,0.065,-0.022,0.012,-0.085,0.019,0.062,-0.007,-0.01,0.003,-0.074,-0.066,0.009,0.041,0.04,0.184
STARD3 (UniProt Q14849),-0.073,0.133,-0.05,0.022,-0.095,0.058,-0.028,0.197,0.059,0.04,-0.075,0.23,-0.033,0.033,-0.075,-0.429 (active),0.122,0,0.222,-0.044
TJP2 isoform 7 (UniProt Q9UDY2),0.116,0.06,-0.042,0.006,0.029,-0.201,0.008,-0.006,-0.08,0.001,0.004,-0.004,-0.437 (active),0.032,-0.061,-0.107,0.068,0.003,0.017,0.05
STAT6 (UniProt P42226),0.082,0.061,0.12,0.018,0.022,-0.032,0.025,-0.026,-0.063,0.04,-0.145,0.031,-0.222,0.054,-0.128,-0.058,0.007,0.11,0.125,-0.048
SNRNP27 (UniProt Q8WVK2),0.026,-0.021,0.052,0.015,0.015,0.045,-0.165,-0.027,0.061,0.035,0.033,0.002,-0.03,-0.118,0.018,0.035,0.054,-0.04,0.082,-0.043
SOAT1 (UniProt P35610),0.174,0.099,-0.034,-0.063,0.141,0.063,0.074,-0.038,0.001,0.026,0.1,-0.008,-0.031,0.031,-0.04,-0.014,0.303,-0.017,-0.041,0.053
SLC38A9 (UniProt Q8NBW4),0.008,-0.023,-0.018,0.02,0.046,0.063,-0.071,-0.011,-0.042,0.055,-0.028,-0.005,-0.019,0,0.089,-0.368 (active),0.049,-0.023,0.023,-0.1
TIMM44 (UniProt O43615),-0.012,0.026,0.054,-0.007,0.024,0.041,0.042,0.012,0.028,-0.029,0.066,-0.061,-0.065,-0.039,-0.171,-0.399 (active),0.006,-0.004,0.028,0.022
TFB2M (UniProt Q9H5Q4),0.007,0.094,0.037,-0.043,0.016,0.019,-0.022,-0.019,0.002,0.007,0.037,-0.029,-0.013,-0.085,-0.136,-0.08,0.02,0.012,-0.03,0.005

# From the supplement of paper PMC10849652
